Calls of active or inactive are those of the source. The calls were made as follows: active = hit-call score of the fitted dose curve at least 0.9, where 1 is the maximum; inactive = score below 0.9.

We go through eight compounds from PubChem BioAssay (EPA / NIEHS).

The nature of assay [1]: ATG_M_61_CIS: Attagene CIS-FACTORIAL HepG2 Assay for M61 Transcription Factor (Internal Marker) (AID 2282937). The following applies: HepG2 Attagene CIS-FACTORIAL M61 internal marker reporter; actives raise or lower the signal. Summed up: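 Readout: fluorescent reporter mRNA fragments resolved by capillary electrophoresis after RT-PCR. Transiently transfected human HepG2 cells carried MRTU constructs reporting endogenous TF activity; 24 h chemical exposure; gain or loss of signal fitted relative to DMSO.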

Assay [2] is described as follows: ATG_EGR_CIS: Attagene CIS-FACTORIAL HepG2 Assay for human Early Growth Response 1 (EGR1) (AID 2282938). The following applies: HepG2 Attagene CIS-FACTORIAL EGR reporter mRNA; actives raise or lower the signal. In a few lines:
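Read-out: fluorescent reporter-mRNA fragments resolved by capillary electrophoresis after RT-PCR, 24 h post-dose in transiently transfected HepG2. Endogenous transcription-factor activity reported via cis-element-regulated reporter units; gain or loss fitted relative to DMSO.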

Assay [3] is described as follows: ATG_M_19_CIS: Attagene CIS-FACTORIAL HepG2 Assay for M19 Transcription Factor (Internal Marker) (AID 2282939). The following applies: HepG2 Attagene CIS-FACTORIAL M19 internal marker reporter; actives raise or lower the signal. Summed up: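 Internal marker readout, fitted in both directions against DMSO, from HepG2 cells carrying transfected cis-element reporter constructs; RT-PCR and capillary electrophoresis of reporter mRNA after 24 h exposure.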

Assay [4] in a line: ATG_Ets_CIS: Attagene CIS-FACTORIAL HepG2 Assay for human Erythroblast Transformation Specific (ETS) (AID 2282941). The following applies: HepG2 ETS cis-reporter transcription, actives raise or lower the signal. In a few lines:
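After transient cis-reporter transfection, HepG2 cells receive test chemical for 24 h. Reporter mRNA levels, measured by RT-PCR and capillary electrophoresis fluorescence, are analysed bidirectionally relative to the DMSO baseline.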

Assay [5] concerns the target Hepatocyte nuclear factor 3-beta (Homo sapiens) (UniProt Q9Y261). The experiment in a line: ATG_FoxA2_CIS: Attagene CIS-FACTORIAL HepG2 Assay for human Forkhead box A2 (FOXA2) (AID 2282942). Particulars: HepG2 cis-reporter transcription factor activity, 24 h; actives raise or lower the signal. In a few lines:
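Readout: fluorescent reporter transcripts resolved by capillary electrophoresis after RT-PCR. Transiently transfected HepG2, 24 h compound exposure, endogenous TF activity at cis promoter elements. Gain or loss of signal fitted relative to DMSO.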

A short description of assay [6]: ATG_FoxO_CIS: Attagene CIS-FACTORIAL HepG2 Assay for human Forkhead box O (FoxO) (AID 2282943). Particulars: HepG2 Attagene cis-reporter, FoxO element, mRNA; actives raise or lower the signal. Summed up: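 Read-out: fluorescence of 6-FAM-labelled reporter cDNA fragments resolved by capillary electrophoresis. Transiently transfected HepG2 cells were dosed for 24 h; activity fitted in both directions relative to DMSO controls.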

Assay [7] is described as follows: ATG_GATA_CIS: Attagene CIS-FACTORIAL HepG2 Assay for human GATA Binding Protein (AID 2282944). Particulars: HepG2 GATA cis-element reporter, Attagene multiplex mRNA; actives raise or lower the signal. In a few lines: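 Reporter transcripts from a GATA cis-regulated unit, among multiplexed reporters in transfected HepG2 cells, were measured by RT-PCR with capillary electrophoresis after 24 h dosing. Induction or loss scored relative to DMSO.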

A short description of assay [8]: ATG_GLI_CIS: Attagene CIS-FACTORIAL HepG2 Assay for human Zinc Finger Protein GLI1 (AID 2282945). The following applies: HepG2, Attagene cis-factorial reporter mRNA, GLI element; actives raise or lower the signal. In a few lines:
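Transiently transfected HepG2 cells report endogenous transcription factor activity via cis-element-driven reporter units. After 24 h compound exposure, reporter mRNA was measured by RT-PCR with capillary electrophoresis; bidirectional fitting against DMSO baseline.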

Assay [9] deals with Bile acid receptor (Homo sapiens) (UniProt Q96RI1). The experiment in a line: ATG_IR1_CIS: Attagene CIS-FACTORIAL HepG2 Assay for human Nuclear Receptor Subfamily 1 Group H Member 4 (NR1H4), IR1 submotif (AID 2282946). The following applies: IR1 reporter transcription, actives raise or lower the signal. In a few lines: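 HepG2 cells transiently transfected with multiple cis-promoter-driven reporter units to measure endogenous transcription factor activity; 24 h exposure. Reporter mRNA read by RT-PCR, FAM labelling, HpaI digestion and capillary electrophoresis. Bidirectional fit versus DMSO.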

Assay [10] can be described thus: ATG_GRE_CIS: Attagene CIS-FACTORIAL HepG2 Assay for human Glucocorticoid Response Elements (GRE) (AID 2282947). The following applies: HepG2 GRE cis-reporter, Attagene multiplex mRNA; actives raise or lower the signal. Summed up:
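Transiently transfected HepG2 cells carrying GRE cis-reporter units (endogenous TF activity) dosed 24 h; reporter mRNA quantified by RT-PCR, 6-FAM labelling, HpaI digestion and capillary electrophoresis. Bidirectional fit versus DMSO baseline.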

A short description of assay [11]: ATG_ISRE_CIS: Attagene CIS-FACTORIAL HepG2 Assay for human Interferon Regulatory Factor 1 (IRF1) binding to an Interferon-Stimulated Response Element (ISRE) (AID 2282948). The following applies: HepG2 ISRE cis-reporter (Attagene), mRNA transcription readout; actives raise or lower the signal. In a few lines:
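Quantitation relies on labelled RT-PCR fragments separated by capillary electrophoresis. Human HepG2 cells bearing cis-promoter reporter constructs were treated 24 h; DMSO served as baseline for bidirectional fitting.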

Assay [12] is described as follows: ATG_M_06_CIS: Attagene CIS-FACTORIAL HepG2 Assay for M06 Transcription Factor (Internal Marker) (AID 2282950). The following applies: HepG2 Attagene CIS-FACTORIAL M06 internal marker reporter; actives raise or lower the signal. In a few lines: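 Serves as a background control readout. Transfected HepG2 exposed to compounds for 24 h, then reporter transcripts quantified by fluorescent RT-PCR and capillary electrophoresis. Both directions fitted against DMSO baseline.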

Assay [13] has as its target Hypoxia-inducible factor 1-alpha (Homo sapiens) (UniProt Q16665). The experiment in a line: ATG_HIF1a_CIS: Attagene CIS-FACTORIAL HepG2 Assay for human Hypoxia Inducible Factor 1 (HIF1A) (AID 2282951). The following applies: HepG2 Attagene cis-factorial HIF1a reporter transcription; actives raise or lower the signal. Summed up: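 RT-PCR/capillary electrophoresis fluorescence readout of reporter transcripts from endogenous-TF-driven cis elements in transfected HepG2 cells, 24 h exposure; activity fitted in both directions against DMSO controls.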

Assay [14] deals with Hepatocyte nuclear factor 6 (Homo sapiens) (UniProt Q9UBC0). The experiment in a line: ATG_HNF6_CIS: Attagene CIS-FACTORIAL HepG2 Assay for human Hepatocyte Nuclear Factor 6 (HNF6) (AID 2282952). Particulars: HepG2 Attagene cis-factorial HNF6 reporter transcription; actives raise or lower the signal. In a few lines: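 Multiplexed mRNA reporter assay in transfected HepG2; 24 h dosing; RT-PCR plus capillary electrophoresis fluorescence; DMSO-referenced bidirectional curve fitting.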

For assay [15], the target named is Heat shock factor protein 1 (Homo sapiens) (UniProt Q00613). The experiment in a line: ATG_HSE_CIS: Attagene CIS-FACTORIAL HepG2 Assay for human Heat Shock Transcription Factor 1 (HSE) (AID 2282953). Particulars: HepG2 HSE cis-reporter, Attagene RNA transcription; actives raise or lower the signal. In a few lines:
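Endogenous transcription factor activity in transiently transfected HepG2, read as reporter mRNA by RT-PCR with fluorescent capillary electrophoresis after 24 h. Gain or loss of signal fitted versus DMSO baseline.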

Assay [16] in a line: ATG_MRE_CIS: Attagene CIS-FACTORIAL HepG2 Assay for human Metal Responsive Element (MRE) (AID 2282954). Particulars: HepG2 MRE cis-reporter transcription, Attagene multiplex; actives raise or lower the signal. In a few lines: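 HepG2 cells transiently transfected with cis-element-driven reporter units; mRNA measured 24 h after dosing. Reporter transcripts quantified by RT-PCR, FAM labelling, HpaI digestion and capillary electrophoresis; bidirectional fit versus DMSO.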

The nature of assay [17]: ATG_PBREM_CIS: Attagene CIS-FACTORIAL HepG2 Assay for human Phenobarbital-responsive Enhancer Module (PBREM) (AID 2282955). The following applies: HepG2 PBREM cis-reporter, Attagene multiplexed transcription; actives raise or lower the signal. In a few lines: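 Reporter mRNA read by RT-PCR, 6-FAM primer extension, HpaI digestion and capillary electrophoresis. Transfected HepG2 cells, 24 h compound exposure. Gain or loss of signal fitted bidirectionally relative to DMSO baseline.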

Assay [18] in a line: ATG_M_32_CIS: Attagene CIS-FACTORIAL HepG2 Assay for M32 Transcription Factor (Internal Marker) (AID 2282949).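 Also: background control marker of the multiplexed CIS panel rather than a real target.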 Particulars: HepG2 Attagene cis-factorial M32 reporter, mRNA; actives raise or lower the signal. In a few lines: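 HepG2 cells transiently transfected with multiplexed cis-regulated reporter units, dosed 24 h. Reporter mRNA quantified by RT-PCR, 6-FAM labelling, HpaI digestion and capillary electrophoresis; bidirectional fit vs DMSO.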

Sequence of Hepatocyte nuclear factor 6 (Homo sapiens) (Q9UBC0 whole entry, looked up): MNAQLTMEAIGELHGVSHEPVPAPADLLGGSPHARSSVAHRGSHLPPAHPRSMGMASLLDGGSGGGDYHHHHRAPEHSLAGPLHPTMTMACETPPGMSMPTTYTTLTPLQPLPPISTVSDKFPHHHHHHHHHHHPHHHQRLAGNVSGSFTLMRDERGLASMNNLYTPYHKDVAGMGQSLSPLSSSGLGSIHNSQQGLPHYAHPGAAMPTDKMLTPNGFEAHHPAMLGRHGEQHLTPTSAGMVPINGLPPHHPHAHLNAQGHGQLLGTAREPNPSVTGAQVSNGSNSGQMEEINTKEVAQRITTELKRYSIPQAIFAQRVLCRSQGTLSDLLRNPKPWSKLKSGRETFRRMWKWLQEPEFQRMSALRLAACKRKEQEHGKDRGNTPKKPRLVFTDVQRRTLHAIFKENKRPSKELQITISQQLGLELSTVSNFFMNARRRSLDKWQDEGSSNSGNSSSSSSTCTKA
Sequence of Bile acid receptor (Homo sapiens) (Q96RI1 whole entry, looked up): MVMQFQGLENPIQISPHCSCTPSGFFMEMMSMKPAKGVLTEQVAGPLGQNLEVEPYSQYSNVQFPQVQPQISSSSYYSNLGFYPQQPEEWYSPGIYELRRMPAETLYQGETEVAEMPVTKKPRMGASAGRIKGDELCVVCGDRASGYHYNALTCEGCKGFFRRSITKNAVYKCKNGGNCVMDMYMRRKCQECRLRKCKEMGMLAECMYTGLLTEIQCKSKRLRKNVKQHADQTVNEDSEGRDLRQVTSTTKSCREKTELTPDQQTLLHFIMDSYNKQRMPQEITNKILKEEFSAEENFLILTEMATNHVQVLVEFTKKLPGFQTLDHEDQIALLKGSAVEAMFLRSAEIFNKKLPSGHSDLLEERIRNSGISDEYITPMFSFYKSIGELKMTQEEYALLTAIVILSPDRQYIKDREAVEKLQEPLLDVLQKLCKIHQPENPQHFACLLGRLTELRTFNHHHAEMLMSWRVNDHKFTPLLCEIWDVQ
Sequence of Heat shock factor protein 1 (Homo sapiens) (Q00613 whole entry, looked up): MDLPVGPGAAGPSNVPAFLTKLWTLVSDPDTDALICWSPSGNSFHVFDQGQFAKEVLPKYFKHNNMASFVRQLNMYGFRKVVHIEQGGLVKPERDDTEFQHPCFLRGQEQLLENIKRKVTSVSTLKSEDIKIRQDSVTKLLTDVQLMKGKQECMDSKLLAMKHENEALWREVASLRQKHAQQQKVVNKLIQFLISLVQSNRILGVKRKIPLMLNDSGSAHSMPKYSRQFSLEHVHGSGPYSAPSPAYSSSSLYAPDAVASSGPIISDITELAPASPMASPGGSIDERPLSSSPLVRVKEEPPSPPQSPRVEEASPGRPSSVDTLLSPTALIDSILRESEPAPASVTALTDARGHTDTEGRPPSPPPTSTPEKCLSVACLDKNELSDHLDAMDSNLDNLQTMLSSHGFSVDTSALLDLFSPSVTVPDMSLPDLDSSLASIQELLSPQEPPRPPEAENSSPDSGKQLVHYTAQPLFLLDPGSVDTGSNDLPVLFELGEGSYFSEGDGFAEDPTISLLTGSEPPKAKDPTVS
Sequence of Hepatocyte nuclear factor 3-beta (Homo sapiens) (Q9Y261 whole entry, looked up): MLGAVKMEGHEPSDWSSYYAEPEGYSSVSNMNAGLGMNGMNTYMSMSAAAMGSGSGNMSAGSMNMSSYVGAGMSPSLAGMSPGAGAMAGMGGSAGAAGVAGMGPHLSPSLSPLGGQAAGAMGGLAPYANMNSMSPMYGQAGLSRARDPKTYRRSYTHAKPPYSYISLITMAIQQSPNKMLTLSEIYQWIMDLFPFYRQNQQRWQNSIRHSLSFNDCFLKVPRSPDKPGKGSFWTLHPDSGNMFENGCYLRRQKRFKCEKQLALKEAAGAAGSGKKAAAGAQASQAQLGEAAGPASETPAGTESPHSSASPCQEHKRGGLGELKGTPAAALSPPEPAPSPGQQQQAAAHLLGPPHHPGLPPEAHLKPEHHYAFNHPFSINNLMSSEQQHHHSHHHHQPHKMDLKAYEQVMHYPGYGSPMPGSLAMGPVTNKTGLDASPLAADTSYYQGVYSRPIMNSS
Sequence of Hypoxia-inducible factor 1-alpha (Homo sapiens) (Q16665 whole entry, looked up): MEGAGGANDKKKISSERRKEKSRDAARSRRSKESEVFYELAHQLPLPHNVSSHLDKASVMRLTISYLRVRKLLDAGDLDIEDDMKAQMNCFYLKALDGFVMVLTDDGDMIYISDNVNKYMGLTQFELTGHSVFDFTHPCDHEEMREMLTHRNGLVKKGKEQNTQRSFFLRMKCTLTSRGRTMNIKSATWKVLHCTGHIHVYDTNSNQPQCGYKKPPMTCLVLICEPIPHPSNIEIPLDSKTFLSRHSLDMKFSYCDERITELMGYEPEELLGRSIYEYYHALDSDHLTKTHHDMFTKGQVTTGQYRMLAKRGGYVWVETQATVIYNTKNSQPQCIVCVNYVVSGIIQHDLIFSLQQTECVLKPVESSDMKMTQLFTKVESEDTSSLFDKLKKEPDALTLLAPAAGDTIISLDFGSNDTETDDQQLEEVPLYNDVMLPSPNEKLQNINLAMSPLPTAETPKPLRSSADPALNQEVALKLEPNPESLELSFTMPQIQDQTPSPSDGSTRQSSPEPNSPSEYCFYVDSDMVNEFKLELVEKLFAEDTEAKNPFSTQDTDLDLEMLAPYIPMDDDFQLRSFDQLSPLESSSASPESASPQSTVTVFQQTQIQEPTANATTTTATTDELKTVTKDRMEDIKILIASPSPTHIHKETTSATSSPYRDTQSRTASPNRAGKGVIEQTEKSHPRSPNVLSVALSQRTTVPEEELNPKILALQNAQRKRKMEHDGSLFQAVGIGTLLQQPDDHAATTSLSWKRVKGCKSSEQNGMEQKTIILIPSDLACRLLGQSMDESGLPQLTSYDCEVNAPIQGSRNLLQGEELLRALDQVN

On to `COCCOCCOCCOC`, for which the compound was classed as inactive in assay [1], in assay [2], in assay [3], in [4], in [5] and in [6]. In addition, the result in assay [7], in assay [8], in assay [9], in [10], in assay [11] and in [12] was inactive. In addition, the result in assay [13], in assay [14], in [15] and in assay [16] was inactive.
Turning to `O=C(O)c1cc(N=Nc2ccc(S(=O)(=O)Nc3ccccn3)cc2)ccc1O`, the outcome in assay [1], in assay [2], in assay [3], in [4], in [5] and in assay [6] was inactive. Further, the outcome in assay [7], in assay [8], in [10], in assay [11], in assay [12] and in [14] was inactive. Also, the call in assay [15] and in assay [16] was inactive.
Turning to `Nc1cccc(N)c1`, the compound was classed as inactive in assay [1], in assay [2], in [3], in assay [4], in assay [5] and in assay [6]. Moreover, the compound was called inactive in [7], in assay [8], in assay [9], in assay [11], in assay [12] and in [13]. For the same compound, the compound was called inactive in [14], in assay [15], in assay [16] and in assay [17].
As to `CCOC(=O)CC(CC(=O)OCC)(OC(C)=O)C(=O)OCC`, the compound was called inactive in [1], in assay [2], in assay [3], in [4], in assay [5] and in assay [6]. The compound was classed as inactive in [7], in assay [8], in assay [9], in assay [11], in assay [18] and in assay [12]. In addition, the call in [13], in assay [14], in assay [15], in [16] and in assay [17] was inactive.
In the case of `Cn1c(=O)c2c(ncn2C)n(C)c1=O`, the result in [1], in [2], in assay [3], in assay [4], in [5] and in assay [6] was inactive. The compound was called inactive in assay [7], in assay [8], in assay [10], in assay [11], in assay [12] and in assay [13]. The compound was classed as inactive in assay [14], in assay [15], in [16] and in assay [17].
As for `O=C1CCC(N2C(=O)c3ccccc3C2=O)C(=O)N1` (stereo not drawn), the call in assay [1], in assay [2], in assay [3], in assay [4], in assay [5] and in assay [6] was inactive. Also, the compound was classed as inactive in assay [7], in assay [8], in assay [10], in assay [11], in [12] and in assay [14]. Further, the compound was called inactive in assay [15], in assay [16] and in assay [17].
On to `CCOC(=O)c1ccc(C2CCC(NC[C@H](O)COc3ccc(O)c(NS(C)(=O)=O)c3)CC2)cc1` (stereo partly drawn), for which the compound was classed as inactive in assay [1], in assay [3], in [4], in assay [5], in [18] and in assay [12]. Further, in [14], the compound was called inactive. Besides, the half-maximal activity concentration (AC50) was 56.8 µM (active) in [2]; 53.5 µM (active) in assay [6]; 48.8 µM (active) in assay [7]; 59.6 µM (active) in assay [8]; 53.2 µM (active) in assay [9]; 53.8 µM (active) in [10]. Further, the concentration at half-maximal activity (AC50) was 51.5 µM (active) in [11]; 7.81 µM (active) in [13]; 61.8 µM (active) in assay [15]; 55 µM (active) in assay [16]; 53.4 µM (active) in assay [17].
As for `O=C(CCCCCCCCc1cccnc1)N1CCC(C=C(c2ccccc2)c2ccccc2)CC1`, the half-maximal activity concentration (AC50) in [1] is 59.8 µM (active); in [2], 17 µM (active); in assay [3] it was 59.4 µM (active); in assay [11], 16.7 µM (active); in [12], 59.8 µM (active); in [13], 1.37 µM (active). The values for the AC50 in assay [14], in assay [15] and in assay [16] were 23.9 µM (active), 15.9 µM (active) and 2.78 µM (active), respectively. Also, the result in [4], in assay [5], in assay [6], in assay [7], in [8] and in assay [10] was inactive. Besides, the compound was classed as inactive in assay [18].
